# Screening results as filed in PubChem BioAssay.
# Shown are actives, neighbours in structure and some others; about 9.5% of the full set was active somewhere.
# HPGD inh = blocks human HPGD enzyme activity; Potency, µM, for the others: at the top dose activity change, negative = inhibition, hits mostly inhibitors; AID 894; P15428; actives 4.3% (n = 150,000); purified HPGD, NADH fluorescence kinetic, PGE2 substrate; active = well fitted inhibition curve with a large enough effect, not every such curve was filed as active; inconclusive = small, poorly fitted or top-dose-only effect, or another doubt; inactive = no such curve, though single readings can be large or run the other way
# Target sequence (P15428 whole entry, looked up): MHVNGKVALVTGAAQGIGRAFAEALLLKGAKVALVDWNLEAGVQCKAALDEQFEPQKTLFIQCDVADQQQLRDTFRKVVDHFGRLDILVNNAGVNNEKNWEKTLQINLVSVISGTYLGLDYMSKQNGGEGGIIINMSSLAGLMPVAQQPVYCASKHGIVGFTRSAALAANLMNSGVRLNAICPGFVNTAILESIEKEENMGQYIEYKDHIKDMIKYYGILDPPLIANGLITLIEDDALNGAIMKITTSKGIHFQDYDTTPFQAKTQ
#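 20 nM HPGD preincubated 15 min at room temperature with compound in 50 mM Tris-HCl pH 8, 0.01% Tween 20. Started with 1 mM NAD+ and 30 uM prostaglandin E2; NADH fluorescence (360/450 nm) read 5 times over 30-s intervals, last minus first.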
# Tau FP inhib = inhibitors of human tau fibril formation; P10636; K18 P301L tau heparin fibrillization, Alexa594 FP, 6 h; Potency, µM (highest dose often 57.7 µM), without a hit: top-dose activity, negative = inhibition, usual class: inhibitors; actives 0.39% (n = 280,000); AID 1468; also: nearly all actives have a fitted effect of over 55% in size
# Target sequence (P10636 561-689 P618L limits assumed): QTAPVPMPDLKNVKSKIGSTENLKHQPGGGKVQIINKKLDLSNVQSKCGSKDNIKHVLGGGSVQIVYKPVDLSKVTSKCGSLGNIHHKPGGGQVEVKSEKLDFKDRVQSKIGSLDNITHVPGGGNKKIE
#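 Read-out: fluorescence polarization of Alexa 594-labeled tau (0.24 uM), 555 nm excitation, 632 nm emission. Mixtures held 15 uM unlabeled K18 P301L, compound and 20 uM heparin, pH 7 acetate buffer, incubated 6 hr at 37 C.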
# Tau fluor counter = counter-screen for tau fibril formation inhibitors. tau K18 P301L Alexa594 fluorescence, heparin fibrillization. Potency, µM (series often up to 57.7 µM), inactives show at the top dose activity change, negative = decrease. actives 0.93% (n = 280,000). AID 1463; also: nearly all actives have a fitted effect of over 55% in size
#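 Human K18 P301L tau (15 uM unlabeled plus 0.24 uM Alexa 594-labeled, final) in 100 mM sodium acetate pH 7 was mixed with compound and 20 uM heparin and incubated 6 hr at 37 C.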
# ALDH1A1 inh = ALDH1A1 (human) enzyme inhibition | P00352 | Purified ALDH1A1, NADH fluorescence, propionaldehyde substrate | Potency, µM (doses to about 75.3 µM), for inactives: at the top dose activity, negative = inhibition, actives largely listed as inhibitors | actives 7.3% (n = 220,000) | AID 1030; active = well fitted inhibition curve with a large enough effect, not every such curve was filed as active; inconclusive = small, poorly fitted or top-dose-only effect, or another doubt; inactive = no such curve, though single readings can be large or run the other way;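 also: plate controls were no enzyme wells and a reference inhibitor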
# Tau fibril ThT = inhibitors of human tau fibril formation, thioflavin T binding; actives 2.1% (n = 270,000); Potency, µM (titrated, usually from 57.4 µM), for the others: at the highest dose activity, negative = inhibition, usual class: inhibitors; recombinant tau K18 P301L (four-repeat tau fragment), heparin-induced fibrillization, ThT fluorescence; P10636; also: nearly all actives have a fitted effect of over 55% in size
#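 Recombinant human tau K18 fragment […] carrying P301L, 15 uM unlabeled plus 0.24 uM Alexa 594-labeled, was fibrillized with 20 uM heparin in 100 mM sodium acetate pH 7 for 6 hr at 37 C; 30 uM ThT fluorescence read after 1 hr.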
# NPSR antagonist = blocks cAMP signaling of the human neuropeptide S receptor | actives 1% (n = 220,000) | Potency, µM (top dose mostly 38.3 µM), without a hit: at the highest dose activity change, negative = inhibition, hits mostly inhibitors | Q6W5P4 | AID 1461 | CHO-NPSR cells, cAMP TR-FRET, antagonist mode; also: nearly all actives have a fitted effect of over 50% in size
# Target sequence (Q6W5P4 whole entry, looked up): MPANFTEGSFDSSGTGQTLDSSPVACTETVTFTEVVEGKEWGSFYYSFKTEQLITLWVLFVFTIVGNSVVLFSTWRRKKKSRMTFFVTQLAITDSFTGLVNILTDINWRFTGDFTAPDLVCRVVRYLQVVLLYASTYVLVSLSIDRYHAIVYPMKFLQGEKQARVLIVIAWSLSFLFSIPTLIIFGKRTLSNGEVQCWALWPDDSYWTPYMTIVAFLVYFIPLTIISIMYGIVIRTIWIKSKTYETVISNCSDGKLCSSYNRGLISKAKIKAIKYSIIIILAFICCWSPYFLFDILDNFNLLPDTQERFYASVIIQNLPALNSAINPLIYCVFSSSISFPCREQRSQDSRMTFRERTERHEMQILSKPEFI
# * = called active by the depositor; ? = inconclusive; / = no result shown; [ ] = another dose, or the depositor's remark. Unless noted, calls follow the shape of the dose curve; as a rule, active = well fitted curve in the direction sought with a large enough effect; inconclusive = small, poorly fitted or top-dose-only effect, or another doubt; inactive = no such curve, though single readings can be large; an effect the other way counts as inactive or inconclusive. Unless noted, % is scaled to controls: 0 for no effect and ±100 for the full control effect; potency is read from the fitted curve at half-maximal effect.
SMILES,HPGD inh,Tau FP inhib,Tau fluor counter,ALDH1A1 inh,Tau fibril ThT,NPSR antagonist
Cc1ccc(-c2cc(C(=O)N/N=C/c3c[nH]c4ccccc34)[nH]n2)cc1,?,?,15.8µM*[quencher],?,?,-21.5%
CCOC(=O)C1=C(N)N(c2ccccc2Oc2ccccc2)C(=O)C1,3.7%,-0.4%,-0.2%,-1.9%,0.0%,-22.8%[46.1 µM]
O=C(NCCN1C(=O)C2C3C=CC(C3)C2C1=O)Nc1ccccc1 (stereo unspecified),-13.4%,19.5%,-3.3%,12.6µM*,-12.7%,-6.4%[46.1 µM]
CC1(C)OC2CC3C4CCC5=CC(=O)C=C[C@@]5(C)[C@]4(F)C(O)C[C@@]3(C)[C@]2(C(=O)CO)O1 (stereo partly specified),-7.1%,-9.7%,-5.4%,-12.0%,-3.5%,/
CCN(CC)S(=O)(=O)c1ccc(Cl)nc1,/,?,-3.7%,-3.8%,0.8%,4.7%
CS(=O)(=O)N(CC(=O)N1CCN(c2ccccc2F)CC1)C1CCCCC1,-19.5%,2.8%,8.3%,7.94µM*,10.6%,-14.6%[46.1 µM]
CCOC(=O)c1cnc2ccccc2c1Nc1ccc(C(=O)O)cc1,/,7.9%,-4.5%,3.1%,-2.0%,-35.0%
COc1ccc(C(=O)N(Cc2ccco2)Cc2cccs2)c(O)c1,?,0.3%,6.6%,12.6µM*,7.1%,?
Cc1cc(C)n2[nH]c(=O)c(N=Nc3ccccc3)c2n1,-14.3%,3.8%,0.5%,-2.6%,?,?
CC(=O)N1c2ccccc2C(=O)C1N1CCN(c2cccc(Cl)c2)CC1 (stereo unspecified),/,13.2%,-20.8%,/,-5.7%,/
O=C(O)CN1C(=O)/C(=C/c2ccc(N3CCCCC3)o2)SC1=S,/,?,-2.7%,/,15.8µM*,17.5%
COc1cccc(C(=O)Nc2ccccc2OC(F)(F)F)c1,/,-1.9%,-8.1%,-12.1%,1.2%,18.6%
CCOC(=O)c1cnc2ccc(C(=O)OC)cc2c1Nc1ccc(N2CCOCC2)cc1,/,-1.1%,?,/,14.1µM*,/
Oc1ccccc1/C=N/NC(=S)NC1CC2CC1C1C=CCC21 (stereo unspecified),/,-12.9%,12.6µM*[quencher],-12.2%,-10.8%,?
Oc1ccc(/C(Cc2ccc3ccccc3n2)=N\Nc2ccccc2)c(O)c1,/,1.5%,11.2µM*[quencher],?,11.2µM*,-41.0%
Cc1nc(-c2ccc(Cl)cc2)sc1CCNC(=O)C(=O)Nc1ccccc1C#N,/,-6.3%,-5.3%,/,-16.6%,/
Cc1ccccc1NS(=O)(=O)c1ccc2[nH]cc(C(=O)NC(C)c3ccccc3)c(=O)c2c1 (stereo unspecified),/,25.1µM*,?,/,12.2%,/
COc1ccc(C(C[N+](=O)[O-])c2c(-c3ccccc3)cc3ccccn23)cc1 (stereo unspecified),28.2µM*,1.8%,-2.8%,?,-6.0%,-6.1%[46.1 µM]
Nc1cccc(Nc2nc(OC(C(F)(F)F)C(F)(F)F)nc(OC(C(F)(F)F)C(F)(F)F)n2)c1,-26.9%,12.5%,14.1µM*[quencher],-4.6%,3.6%,?
Cc1ccc(NC(=O)CSc2ccc(-c3ccco3)nn2)c(C)c1,/,1.6%,-10.1%,?,-17.3%,5.5%
CCN(CC(=O)Nc1c(F)cccc1F)C(=O)CCc1ccc(OC)cc1,/,-2.0%,-3.5%,14.1µM*,-1.3%,7.0%
CN(Cc1ccco1)c1ncnc2ccc(-c3ccccc3C(F)(F)F)cc12,/,/,/,-9.0%,/,/
COc1cc(CNn2c(C)n[nH]c2=S)cc(Br)c1OCc1ccc(F)cc1,15.8µM*,3.6%,-26.9%,28.2µM*,?,-26.8%
CC(=O)c1ccc(NS(=O)(=O)c2ccc(C)cc2)cc1,?,?,-6.2%,-11.0%,-6.0%,-1.7%[46.1 µM]
O=C(c1cc2cc([N+](=O)[O-])ccc2s1)N1CCCCC1,/,4.3%,-8.4%,14.1µM*,-9.5%,2.0%
SMILES,HPGD inh,Tau FP inhib,Tau fluor counter,ALDH1A1 inh,Tau fibril ThT,NPSR antagonist
COc1ccc(CN2CCNC(=O)C2CC(=O)N2CCCCO2)cc1OC (stereo unspecified),/,5.2%,6.2%,?,-11.9%,-12.9%
CC(/C=N/NC(=O)c1c(Br)cnn1C)=C\c1ccccc1,-17.6%,5.5%,11.4%,-0.4%,3.1%,-1.0%
COc1cc2c3nnc(-c4ccccc4)c-3cn(Cc3ccccc3F)c2cc1OC,/,3.1%,-3.5%,?,1.6%,10µM*
COc1ccccc1CNC(=O)Cn1c(=O)oc2cc(S(=O)(=O)NCc3ccccc3)ccc21,/,-7.0%,-15.0%,/,-8.2%,/
Cc1ccc(OCC(=O)Nc2ccc3nc(SCC(=O)N4CCCC4)sc3c2)cc1C,/,-4.6%,-21.9%,/,?,/
C=C(C)COc1ccc(-c2[nH]ncc2Oc2ccccc2OC)c(O)c1,-14.3%,?,14.1µM*[quencher],-6.8%,?,?
O=C1c2ccccc2-c2nnc(-c3ccc(O)cc3)cc21,/,15.0%,?,14.4%,5.01µM*,-23.5%
CCn1c(SCc2ccc(F)cc2Cl)nnc1-c1nonc1NC(C)=O,/,6.1%,-13.3%,/,-5.0%,/
CC(=O)C1=C(c2ccccc2)N(C(C)=O)n2c(C)nnc2S1,/,?,-17.5%,?,11.2µM*,-32.6%
Cn1c(-c2ccc(N)cc2)nc2ccccc21,/,-6.8%,-12.4%,?,-14.5%,-13.7%[46.1 µM]
Cc1ccc(-c2nnn(CC(=O)N(Cc3cccs3)C(C(=O)NC(C)(C)C)c3ccco3)n2)o1 (stereo unspecified),-9.9%,1.4%,6.0%,?,10.3%,?
O=C(COC(=O)c1cnc(Cl)c(Cl)c1)NCCC1=CCCCC1,/,-5.3%,-10.3%,12.6µM*,-11.5%,-8.6%
COc1ccc(-c2nnc3sc(COc4ccccc4)nn23)cc1,-17.5%,6.6%,-17.7%,-5.6%,?,?
Cc1ccccc1OS(=O)(=O)c1cn(C)c(=O)n(C)c1=O,/,3.1%,-2.3%,16.9%,-4.9%,2.0%
O=C(O)c1cc(O)c2c(c1)C(=O)c1cc(O)cc(O)c1C2=O,14.1µM*,-6.1%,?,25.1µM*,7.08µM*,17.9%
COc1ccc(C(=O)NCC(c2ccc(Cl)cc2)N2CCCCC2)cc1 (stereo unspecified),/,2.6%,-3.6%,/,5.3%,/
COc1ccccc1N1CCN(CC(=O)Nc2cc(F)ccc2C)CC1,-7.1%,11.7%,-16.7%,17.8µM*,-16.6%,-15.4%[46.1 µM]
Cn1c(O)c(N=NC(=O)c2cc(-c3cccs3)nc3ccccc23)c2ccccc21,-12.4%,?,-24.5%,?,?,5.7%
CSc1ncccc1C(=O)Nc1ccc(S(=O)(=O)NC2=NCCCCC2)cc1,/,7.5%,1.4%,8.91µM*,-1.5%,0.4%
CN1CCN(C(=O)CCCOc2ccc(Cl)cc2Cl)CC1,20µM*,-0.2%,-7.8%,?,-5.3%,-16.0%[46.1 µM]
COc1ccc(OC)c(C2C=C(c3ccc(C)c(C)c3)Nc3nnnn32)c1 (stereo unspecified),-19.0%,-10.6%,-7.5%,20µM*,-5.6%,-12.0%[46.1 µM]
